Consider 30 sequences from PubChem BioAssay AID1347426 (Functional Genomics Laboratory (NCATS/FGL), 2020).

The whole screen tested about 31,000 sequences, of which about 1,400 (4.5%) were called active. This excerpt belongs to a sample that is enriched for actives. Values without a mark were called inactive.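 Rule for the calls: active = median seed-adjusted z-score above 1 or below -1; inactive = the rest.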

The assay in a line: Novel Modifiers of Survival Motor Neuron (SMN) Protein: Gene Identification via Genome-wide siRNA Screen.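 Note: luminescence tracks full-length SMN protein made from the SMN2 reporter.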 Conditions: HEK293T SMN2-luciferase reporter, siRNA knockdown, 72 h; actives lie on both sides. The essentials:
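HEK293T cells stably carrying an SMN2 promoter/splicing cassette–luciferase reporter were reverse-transfected with 1 pmol siRNA per well (druggable-genome library, 3 siRNAs per gene) and grown 72 h at 37 °C. Luminescence, normalized to negative-control siRNA and log10-transformed, was scored as MAD.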
On the technique in general: In a reporter assay the amount or activity of a reporter protein is the signal.
Turning to GCCACGAAAAUCAAUGAGATT against EDF1, the median seed-adjusted z-score is 0.0783.

Regarding CUUAAGAUCCCACACCUCATT against SLC39A4, the median seed-adjusted z-score was 0.0304. With GGAUCACGCAGCUCAAGAUTT against TBX1, the median seed-adjusted z-score is -0.744. The figure for GGAUGUAAGCCUGACCAUATT against ZNF784 is 0.291. With CCCUGUCUGUGAAGCAUGATT against TXNDC2, the median seed-adjusted z-score was -1.29 (active). Under GGAUGAUAGAGGAAUUGUATT against SKIV2L2 stands 0.642; under CUAUAGGUUUUAUAGCAUUTT against LIPA, 0.535; under GACUUUGACAAAGCGAUUATT against SPTAN1, -0.233. CAACCCUACCAAUGCUACUTT against PTP4A2: the median seed-adjusted z-score is -1.45 (active). Under AGACCACCUUCAUCCGACATT against EHD1 stands -0.616. The figure for AGAUGUACGAGGAAAAGUATT against WNK4 is 0.385; for GCAUCCCACUACUACAAAUTT against KSR2 it is -0.371; for GUAUGGUCGGUUUACAAUATT against YES1 it is -0.508. Under GCCUUGAUGCUGAUCAUCATT against MEP1B stands 1.46 (active); under CACCGACAAUAUAAAGGAATT against SLC25A32, -0.299; under CUGUUCCAGUUGUGGCUCUTT against KRTAP5-1, 0. Turning to GGGACUAUUCCAAAACCCATT against FLAD1, the median seed-adjusted z-score was 0.367. CAAAAUGCAUUAGCUGAAATT against VIP: the median seed-adjusted z-score is 1.52 (active).

As for GCUUUGGAAGAAUACGUUATT against NR2F2, the median seed-adjusted z-score is 0.129. The figure for CCAUAUUCCUCAUGCAUGUTT against FCRL5 is -0.138. On to GAAUCCGGAUGAGUACUAUTT against PHF17, for which the median seed-adjusted z-score is 1.01 (active). Under GGUUUUUCCGCCAACUAGATT against CAPS stands -1.25 (active); under GCAGCAUAAUGAAACGUGATT against ARPM1, -0.0251.

In the case of GCAGACAAGUCAACCGUGATT against FRK, the median seed-adjusted z-score is -0.14. Under CCAGAGCAAAGGCUAUGAATT against ZNF350 stands 0.133; under GGAUGAUGAGUACUCUGAATT against COL7A1, 1.08 (active); under GGCACUAUUUCCAAUGGAATT against ADAMTS12, -0.0721. AGUUAUUGCUACUUCAGAATT against CX3CR1: the median seed-adjusted z-score is -0.292.

As for GGCUUCUUCUCGUGCAUCATT against KCNK3, the median seed-adjusted z-score is 0. Under GAAUAUUCUCGAUUUAAUATT against PPP1R3D stands 0.
